PAFAH1B3 inh – PAFAH1B3 (human) inhibition; Q15102; recombinant PAFAH1B3, FP-rhodamine probe, fluorescence polarization; inhibition, % at 3.39 µM; 340,000 tested, 0.28% active; AID 492972;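 active = inhibition above the screen-wide average of all tested compounds plus 3 SD, cut at about 25% in these data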;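 also: 0% = enzyme with DMSO only and 100% = wells lacking PAFAH1B3 protein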
Target sequence (Q15102 whole entry, looked up): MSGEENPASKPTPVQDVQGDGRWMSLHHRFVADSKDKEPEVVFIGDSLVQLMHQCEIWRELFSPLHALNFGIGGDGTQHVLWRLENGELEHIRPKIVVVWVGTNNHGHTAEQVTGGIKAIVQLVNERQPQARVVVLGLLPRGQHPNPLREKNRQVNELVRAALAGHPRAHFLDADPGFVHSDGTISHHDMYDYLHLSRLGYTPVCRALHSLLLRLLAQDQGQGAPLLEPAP
PAFAH2 inh – inhibitors of human PAFAH2. Q99487. recombinant PAFAH2, FP-rhodamine activity probe, fluorescence polarization. inhibition, % at 3.39 µM. 340,000 tested, 0.99% active. AID 492956;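 active = inhibition above the mean over all tested compounds plus 3 SD, cut at about 30% in these data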;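 also: inhibitors block probe labeling of enzyme so polarization drops; 0% = enzyme with DMSO and 100% = wells lacking PAFAH2 protein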
ZTA DNA inh – counter-screen for EBNA-1 inhibitors: inhibitors of Epstein-Barr virus ZTA; 320,000 tested, 0.15% active; inhibition, % at 11 µM; ZTA-DNA binding, fluorescence polarization; P03206; in the data active = inhibition above about 33%
EBNA-1 inh – blocks EBNA-1 binding to DNA; EBNA-1 DNA binding, fluorescence polarization; inhibition, % at 14.8 µM; 300,000 tested, 0.34% active; in the data active = inhibition above about 28%
rCAG RNA binder – r(CAG) repeat RNA binding | 370,000 tested, 1.3% active | inhibition, % at 3 µM | TO-PRO-1 dye displacement fluorescence;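 active = inhibition above the plate cutoff, the mean of all test compounds on that plate plus 3 SD, cut at about 35% in these data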;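 also: 0% = DMSO alone and 100% = 100 µM mitoxantrone as full dye displacement; higher means more dye released from RNA so lower well fluorescence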
PAFAH1B2 FP inh – inhibitors of human PAFAH1B2; P68402; recombinant PAFAH1B2, FP-rhodamine activity probe, fluorescence polarization; 340,000 tested, 1.2% active; inhibition, % at 3.39 µM;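 active = inhibition above the mean of all tested compounds plus 3 SD, cut at about 24% in these data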;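 also: 0% = enzyme with DMSO and 100% = wells lacking PAFAH1B2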
Target sequence (P68402 whole entry, looked up): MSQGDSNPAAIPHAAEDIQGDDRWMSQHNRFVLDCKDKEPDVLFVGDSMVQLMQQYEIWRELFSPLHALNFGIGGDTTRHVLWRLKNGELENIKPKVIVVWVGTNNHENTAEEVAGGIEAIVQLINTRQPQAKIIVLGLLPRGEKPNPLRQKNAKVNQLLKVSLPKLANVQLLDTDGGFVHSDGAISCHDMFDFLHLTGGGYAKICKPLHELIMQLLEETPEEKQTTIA
An asterisk follows results filed as active; . = no result given. Shown are actives, neighbours in structure and some others; about 2.9% of the full set was active somewhere.

SMILES	PAFAH1B3 inh	PAFAH2 inh	ZTA DNA inh	EBNA-1 inh	rCAG RNA binder	PAFAH1B2 FP inh
CN(C)S(=O)(=O)c1cc(NC(=O)COC(=O)CC2CC3CCC2C3)ccc1Cl (stereo unspecified)	1	77*	.	.	9	6
N=c1sc2ccccc2n1-c1ccccc1	-1	1	3	-4	.	2
COc1ccc(CN(C(=O)c2snc(C(N)=O)c2N)C(C(=O)NC2CCCC2)c2ccc(OC)cc2)cc1 (stereo unspecified)	1	5	-5	-4	6	-4
CCOC(=O)N[C@H](C(=O)N1CCC[C@H]1C(=O)NCCc1ccccc1Cl)c1ccccc1	.	.	.	.	-1	.
N#C/C(=C/c1cccn1-c1cccc(C(=O)O)c1)c1ccc(F)cc1	3	3	.	.	50*	10
COc1ccc(O)c(C(c2c(C)[nH][nH]c2=O)c2c(C)[nH][nH]c2=O)c1	38*	11	21	-2	-2	27*
COc1ccc2oc(C(=O)OCC(=O)N3CCCCC3)c(C)c2c1	-2	0	-12	0	3	-1
Cc1ncc(CO)c2cc(S(=O)(=O)c3ccc(F)cc3)c(=O)oc12	-7	1	3	1	1	3
CC1(C)OC(=O)C2=C(C[C@@H](CCc3ccccc3)O[C@H]2CCc2cccc(Cl)c2)O1	.	.	.	.	4	.
O=C(O)c1ccccc1C(=O)NCCc1c(C(=O)O)[nH]c2ccc(Cl)cc12	7	6	10	0	3	33*
COc1ccc(/C=C/C(=O)NC(=S)Nc2ccc(S(=O)(=O)N=C(N)N)cc2)cc1OC	-70	-73	40*	58*	16	-40
COc1cc2c(cc1OC)-c1cc(NC3CCCC3)nc(=O)n1CC2	-1	9	2	1	5	3
O=C1NC[C@H](c2ccccc2)OC(=O)[C@H](Cc2ccc(F)cc2)C/C=C\C[C@H]1CC(=O)N(CCO)Cc1ccccc1	12	-6	.	.	5	51*
COc1ccc(Cn2ccc3ccc(-c4ccc5ccn(C(=O)C6CC6)c5c4)cc32)cc1	.	.	.	.	20	.
COc1cccc(/C=N/c2sc(Cc3ccccc3)c(C)c2C(N)=O)c1O	2	4	11	10	37*	2
Cc1cccc(OCC(=O)Nc2ccc(C(=O)Nc3ccccc3C(=O)O)cc2)c1C	-7	-19	13	-1	41*	-7
CCOC(=O)c1sc(NC(=O)Nc2ccccc2Cl)cc1C	6	-47	-1	2	21	2
O=C1CC(c2ccc(O)c(O)c2)Oc2cc(O)cc(O)c21 (stereo unspecified)	10	14	13	2	7	1
O=C(O)c1nn(CCOc2ccc(Br)cc2)c(=O)c2ccccc12	1	10	7	-15	2	27*
COCC(=O)Nc1ncc(S(=O)(=O)c2ccc([N+](=O)[O-])cc2)s1	10	6	-4	2	1	28*
Cc1cc(Cl)ccc1OCC(=O)N1CC(C)CC(C)C1 (stereo unspecified)	1	11	11	-11	-4	8
C=CCOC(=O)N[C@H](c1cccc(OC)c1)[C@H](C)/C=C/CC(=O)OC	.	.	.	.	2	.
CC(C)c1ccc(/C=C2\Oc3c(ccc(O)c3CN3CCN(C)CC3)C2=O)cc1	8	76*	-7	-7	-12	25*
COC(=O)[C@]12C[C@H](CC(=O)N3CCSCC3)C(=O)N(CCc3ccc(OC)c(OC)c3)C1=C[C@H](C(C)(C)C)O[C@@H]2C	.	.	.	.	-1	.
Cc1cccc(C(=O)Nc2sc(-c3ccccc3)cc2C(=O)O)c1	9	23	4	-11	94*	33*
SMILES	PAFAH1B3 inh	PAFAH2 inh	ZTA DNA inh	EBNA-1 inh	rCAG RNA binder	PAFAH1B2 FP inh
Cc1cccc(C(=O)O/N=C/c2ccc(Br)cc2)c1	0	73*	11	9	-6	37*
CC(C)Cc1ccc(CN2C(C)C(=O)N(Cc3cn(Cc4ccco4)nn3)CCS2(=O)=O)cc1 (stereo unspecified)	.	.	.	.	51*	.
Cc1c(C(=O)N2CCOCC2)cc(C(C)(C)C)n1-c1ccccc1	7	6	-6	1	-6	51*
CC(C)(C)c1ccc(S(=O)(=O)N2CCC(C(=O)NCc3cccs3)CC2)cc1	.	.	.	.	3	.
NC(=O)NC(Cc1ccccc1)C(=O)O (stereo unspecified)	6	4	-11	-4	3	3
N/C(=N\OC(=O)C12CC3CC(CC(C3)C1)C2)c1ccccn1	7	20	3	8	-9	24*
COc1cccc(NC(=O)CN(C)C(=O)c2cccc(NS(=O)(=O)c3ccc(Br)cc3)c2)c1	0	4	.	.	29	30*
CCOC(=O)c1cc(CC)sc1NC(=O)c1cc(OCC)c(OCC)c(OCC)c1	3	3	2	-1	-1	-2
O=C(COc1cc(O)c2c(=O)cc(-c3ccccc3)oc2c1)c1cccc([N+](=O)[O-])c1	3	-7	4	-2	3	25*
COc1ccc(C/C(=N\OC(C)=O)c2ccc(OC)cc2)cc1	1	2	7	-3	.	30*
O=C(OCc1cn(Cc2cccc(F)c2F)nn1)N1CCOCC1	.	.	.	.	0	.
C#CCNC(=O)C[C@H]1C[C@@]2(C(=O)OC)C(=C[C@H](C3CCCC3)O[C@@H]2C)N(CCCCCCCC)C1=O	.	.	.	.	6	.
NC(=O)c1ccccc1NC(=O)c1ccc2ccccc2c1	3	-2	6	18	10	5
COc1ccccc1C(=O)COC(=O)c1c(-c2ccccc2)noc1C	3	-8	8	-6	-11	3
CCOc1ccc2nc(SCC(=O)N3c4ccccc4Sc4ccccc43)c(C#N)cc2c1	-6	-25	5	1	4	-8
FC(F)(F)Oc1ccc(Cn2ccc3ccc(-c4ccc5ccn(Cc6ccc(OC(F)(F)F)cc6)c5c4)cc32)cc1	.	.	.	.	10	.
CC1CCC2(CC1)SCC(=O)N2c1ccc(F)cc1 (stereo unspecified)	-2	-3	-18	9	-5	25*
O=C(COC(=O)CSc1ccc(F)cc1)NCCCc1ccccc1	1	9	6	-6	-5	29*
NS(=O)(=O)c1ccc(CCNC(=S)NC2CCCC2)cc1	4	-1	-14	5	0	-2
O=C(O)c1sccc1SCc1ccc(Cl)cc1Cl	5	4	-6	-8	15	30*
Cc1ccccc1-c1nnc2n1N=C(c1ccc(O)c(O)c1)CS2	.	.	.	.	10	.
Cc1ccc(-c2csc(N)n2)cc1	3	12	.	.	5	70*
COc1ccc(CN2C(=O)N3Cc4ccccc4C3CS2(=O)=O)cc1 (stereo unspecified)	.	.	.	.	4	.
S=c1[nH]nc(Cc2ccc(Br)cc2)n1/N=C/c1ccc(Cl)cc1	13	-2	-4	4	26	34*
Cc1ccc(CNC(=O)CCSCc2cccc(F)c2)cc1	8	0	7	2	-5	25*
O=C(Nc1ccc(S(=O)(=O)Nc2ncccn2)cc1)C12CC3CC(CC(Cl)(C3)C1)C2	10	6	.	.	16	30*
COc1ccccc1Nc1nc(-c2cccs2)cs1	13	26	1	11	35*	11

Compound activity: PubChem BioAssay, The Scripps Research Institute Molecular Screening Center
